# Assay outcomes as filed in PubChem BioAssay.
# The list is not random: actives were taken first. Their share in the collection is about 8%.
# TSHR antag: Antagonists of the Thyroid Stimulating Hormone Receptor: HTS campaign | actives 0.2% (n = 330,000) | TSHR-expressing cells, TSH-stimulated cAMP HTRF, 2 h; active compounds read low | activity change, negative = inhibition, % at 11.5 µM | AID 504810, 2011;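 active means activity change below a set negative limit, meaning inhibition stronger than a set level, cut at about -70% in these data; inconclusive means activity change between two set negative limits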
#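 TSHR-expressing cells were treated with compounds, then stimulated with TSH at EC80 (4nM final) for 2 hours at 37 deg C. Cellular cAMP was measured by HTRF competition between lysate cAMP and cAMP-d2 for a cryptate-labelled anti-cAMP antibody.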
# Gal4-VP16 FLuc: VP16 counterscreen qHTS for inhibitors of ROR gamma transcriptional activity. Drosophila S2 Gal4-VP16 UAS-luciferase, luminescence, 20 h. Potency, µM (top dose mostly 53.6 µM), for inactives: top-dose activity, negative = inhibition, actives largely listed as inhibitors. actives 3.5% (n = 310,000). AID 2546, 2010;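 further: Gal4-VP16 expression switched on by copper sulfate through the metallothionein promoter; potency means the concentration at half of the fitted maximal effect; nearly all actives have a fitted effect of over 50% in size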
# FBPA coupling cs: qHTS Assay for Inhibitors of Fructose-1,6-bisphosphate Aldolase from Giardia Lamblia: Coupling assay counterscreen; actives 0.67% (n = 290,000); coupling enzyme system counterscreen, AmpLite Red fluorescence; activity change, negative = inhibition, % at 58.2 µM, hits read low; AID 2472, 2010; in the data active means activity change below about -30%
#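 Counterscreen of the coupled detection system alone, without aldolase: glyceraldehyde-3-phosphate coupling enzymes plus AmpLite Red readout. Compounds at 57.5 uM final, 10 min RT preincubation, 20 min RT reaction, fluorescence 525/598 nm.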
# ELG1 repair inh: qHTS screen for small molecules that inhibit ELG1-dependent DNA repair in human embryonic kidney (HEK293T) cells expressing luciferase-tagged ELG1; HEK293T ELG1-luciferase reporter, luminescence, 16 h; DNA damage induced by 5-fluorouridine; Potency, µM (titrated, usually from 46.1 µM), for the others: at the top dose activity change, negative = inhibition, most hits filed as inhibitors; actives 2.3% (n = 330,000); further: potency means the concentration at half of the fitted maximal effect; nearly all actives have a fitted effect of over 55% in size
#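 Luminescence from the luciferase reporter, measured 30 min after ONE-Glo reagent at room temperature, was the read-out. Beforehand, 2,000 cells per well were exposed for 16 hr at 37 °C to 5-fluorouridine together with compound or vehicle.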
# RORg inh: qHTS for inhibitors of ROR gamma transcriptional activity. Nuclear receptor ROR-gamma (Mus musculus), P51450. Drosophila S2 Gal4-RORgamma UAS-luciferase reporter, 20 h. Potency, µM (titrated, usually from 53.6 µM), for inactives: at the highest dose activity change, negative = inhibition, actives largely listed as inhibitors. actives 5.4% (n = 310,000); further: potency means the concentration at half of the fitted maximal effect; nearly all actives have a fitted effect of over 60% in size
# Target sequence (P51450 whole entry, looked up, the tested form may be a part): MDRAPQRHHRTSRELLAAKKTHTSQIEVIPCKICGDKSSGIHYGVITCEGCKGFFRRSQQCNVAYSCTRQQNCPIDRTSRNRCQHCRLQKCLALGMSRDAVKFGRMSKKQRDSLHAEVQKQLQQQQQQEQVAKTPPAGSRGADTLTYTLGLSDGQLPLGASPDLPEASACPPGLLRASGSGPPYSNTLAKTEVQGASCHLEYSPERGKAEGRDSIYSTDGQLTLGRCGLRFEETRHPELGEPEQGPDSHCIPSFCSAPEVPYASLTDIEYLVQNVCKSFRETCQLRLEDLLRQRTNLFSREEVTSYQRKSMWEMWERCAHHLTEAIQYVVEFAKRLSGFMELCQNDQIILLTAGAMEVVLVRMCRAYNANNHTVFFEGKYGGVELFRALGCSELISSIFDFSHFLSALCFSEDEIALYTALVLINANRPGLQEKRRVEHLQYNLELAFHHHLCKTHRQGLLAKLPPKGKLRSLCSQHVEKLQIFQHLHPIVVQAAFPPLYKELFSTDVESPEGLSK
#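 ROR gamma transcriptional activity was tracked as Gal4-UAS luciferase output in stably transfected Drosophila Schneider cells, with compound added 1 hr before 700 uM copper sulfate induction and a 20 hr ambient-temperature incubation.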
# * hit, by the source's call; u = inconclusive; x = no result shown; ! = repeats disagree; [ ] = another dose, or the depositor's remark. Unless noted, the call rests on the fitted dose curve; in most records, active means well fitted curve in the direction sought with a large enough effect; inconclusive means small, poorly fitted or top-dose-only effect, or another doubt; inactive means no such curve, though single readings can be large; an effect the other way counts as inactive or inconclusive. On the % scale 0 is the no-effect control and ±100 the full control effect.
SMILES,TSHR antag,Gal4-VP16 FLuc,FBPA coupling cs,ELG1 repair inh,RORg inh
COc1cccc(CNC(=S)Nc2cc(OC)ccc2OC)c1,0,u,2,-10%,13µM*
O=C(NC1CCCCC1)c1ccc(S(=O)(=O)c2ccccc2Cl)c([N+](=O)[O-])c1,-15,u,-4,5.8µM*,-6%
Cc1ccc(/C(N)=N/OC(=O)C(C)c2ccc([N+](=O)[O-])cc2)cc1 (stereo not given),-21,5%,-1,0%,-10%
COc1cccc(-n2cc(-c3ccc(F)cc3)[nH]c2=S)c1,-2,u,0,u,1.3µM*
C/C(=N\N=C1/NC(=O)C(C)S1)c1ccc([N+](=O)[O-])cc1 (stereo not given),4,5%,6,16%,u
CC(=O)c1ccc(Nc2nc(N3CCOCC3)nc(N3CCOCC3)n2)cc1,-11,20%,-3,-24%,u
COC(=O)c1sccc1NC(=S)Nc1ccccc1,-3,u,0,14%,16µM*
CCCCCN(CCCCC)C(=O)[C@H](CCC(=O)O)NC(=O)c1ccc(Cl)c(Cl)c1,x,0%[17 µM],2,x,1%[16.9 µM]
O=C(C[n+]1ccccc1)N/N=C/c1cc(Br)cc(Br)c1O,18,-22%,2,21µM*,-38%
CCC(=O)Nc1ccc(NC(=O)c2ccco2)cc1,9,-15%,-6,u,-37%
CC(C)C(=O)Nc1ccc(N2CCN(C(=O)c3cccs3)CC2)cc1,-1,-2%,-2,-10%,7%
NC(=S)N=Nc1c(O)[nH]c2c(Br)cc(Br)cc12,2,11µM*,-8,-13%,3.5µM*
Cc1ccc(NC(=S)Nc2ccc(C(C)C)cc2)cc1S(=O)(=O)N1CCCCCC1,13,4.5µM*,-8,12µM*,3.2µM*
O=C(CCc1nnc2ccc(N3CCOCC3)nn12)Nc1ccc(F)cc1F,-4,-17%,-2,-4%,-2%
COc1ccc(OC)c(N2CC(O)=C(c3nc4ccccc4s3)C2=N)c1,19,4%,-5,0%,19%
CCOC(=O)[C@@H]1[C@H]2COc3ccc(Br)cc3[C@@H]2N2C(=O)N(c3cccc(F)c3)C(=O)[C@@]12C,-4,4%,3,15%,18µM*
O=C(CN1CCN(Cc2ccc(Cl)cc2)CC1)N/N=C/c1ccccc1F,0,-10%,-2,0%,28%
CC1CCCC(C)N1CCNC(=O)CCc1nnc2n(Cc3ccccc3)c(=O)c3ccccc3n12 (stereo not given),7,-1%,2,11%,0%
CCNC(=S)N/N=C(\C)c1ccc2ccccc2c1OC(F)F,-8,7.1µM*,2,u,1.3µM*
Cc1c(C(=O)Oc2cccc3cccnc23)cccc1[N+](=O)[O-],-1,3.2µM*,-12,-10%,2.8µM*
CCc1c(O)c(/C(C)=N\O)c(=O)n(-c2ccccc2)c1-c1ccccc1,-12,35µM*,-10,-14%,u
CC1CC=CC2C1C(=O)N(Cc1ccccc1)C2c1ccc(-c2ccc(F)cc2)cc1F (stereo not given),x,-11%,2,x,27%
Cc1ccccc1-c1cncnc1Nc1ccc(F)cc1,x,-7%,-3,x,-7%
CC(=O)N1CCN(c2ccc(NC(=O)c3ccc([N+](=O)[O-])cc3Cl)cc2)CC1,3,-1%,-1,-17%,0%
COc1ccc([N+](=O)[O-])cc1Nc1c2ccccc2nc2ccccc12,-14,u,-1,-27%,u
SMILES,TSHR antag,Gal4-VP16 FLuc,FBPA coupling cs,ELG1 repair inh,RORg inh
O=C(NCc1ccccc1Br)c1ccncc1,24,-13%,5,3%,25%
COc1ccc([N+](=O)[O-])cc1NC(=O)C(C)N(C)Cc1ccc(Br)cc1 (stereo not given),13,-24%,-1,21µM*,22%
O=C(CNc1cccc2ccccc12)N/N=C/C=C/c1ccco1,-12,u,-5,4%,13µM*
CN(Cc1ccccc1)C(=S)NC(=O)c1cccs1,-10,0.25µM*,4,-8%,0.32µM*
Cc1ccccc1-n1c(=S)[nH]c2nc3c(cc2c1=O)CCCC3,-15,4.5µM*,1,0%,1.3µM*
Fc1ccc(/C=N\Nc2cccc(F)c2)cc1,10,2%,0,-4%,-32%
CSc1ccc(CCNC(=O)CCc2nnc3ccc(N4CCC5(CC4)OCCO5)nn23)cc1,25,-9%,0,9.2µM*,28%
Cc1ccnc(NC(=O)Nc2ccc(Br)cc2Cl)c1,25,-16%,4,u,-1%
Cc1cccc(Cn2c(NCCO)nc3c2c(=O)n(C)c(=O)n3C)c1,-18,4.5µM*,1,u,u
COc1cc2c(cc1OC)C(C)N(C(=O)C1COc3ccccc3O1)CC2 (stereo not given),-14,4%,0,23µM*,u
CCCCN(CC)CCNC(=O)c1nn(-c2ccc(OC)cc2)c(=O)c2c1c1ccccc1n2C,-5,-1%,3,u,3%
CCCCCCCCCCOC(=O)C[N+](C)(C)C/C=C(/C)Cl,-3,22µM*,-2,-9%,14%
O=C(CCC1CCCCC1)NCCN1C2=NC[C@@H](Cc3ccccc3)N2C[C@H]1Cc1ccc(O)cc1,3,8.9µM*,4,-3%,10µM*
CN(CCOc1ccc(Cl)cc1)C(=O)C1CCN(C(=O)c2ccc(Cl)cc2)CC1,4,-11%,x,u,42%
Cc1ccc2[nH]c(=O)c3cc(C(=O)N(C)Cc4ccco4)sc3c2c1,0,11%,-1,u,22%
COc1ccc(C2(c3ccc(OC)cc3)NC(=O)N(CC(=O)Nc3cc(C)ccc3OC)C2=O)cc1,22,12%,x,-3%,5%
CC(=O)Nc1ccc(NC(=S)NC(=O)/C=C/c2ccco2)cc1,-2,17%,-1,-11%,20%
NCCc1ccn[nH]1,-8,12%[17 µM],2,18%,1%[2.98 µM]
